# GLS inhibitor – qHTS for Inhibitors of Glutaminase (GLS); GLS enzymatic activity, qHTS titration; Potency, µM (top dose mostly 45.5 µM), without a hit: at the top dose activity change, negative = inhibition, hits mostly inhibitors; 0.21% of 410,000 active; also: % is scaled to controls: 0 for no effect and ±100 for the full control effect
#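 Assay buffer: 45 mM KH2PO4 pH 8.2, 0.02% Tween-20. hKGA acts on L-glutamine (1 mM solution added); product glutamate is reported by an oxidase/peroxidase Amplex Red coupling, with fluorescence taken at baseline and 30 min.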
# HP1b chromo inh – HTS for Inhibitors of HP1-beta Chromodomain Interactions with Methylated Histone Tails | Chromobox protein homolog 1 (Homo sapiens), P83916 | AlphaScreen HP1-beta / biotin-H3K9me3 peptide binding | Potency, µM (top dose mostly 114 µM), for the others: at the highest dose activity change, negative = inhibition, hits mostly inhibitors | 0.56% of 390,000 active | AID 540317, 2011; also: nearly all actives have a fitted effect of over 70% in size
# Target sequence (P83916 whole entry, looked up): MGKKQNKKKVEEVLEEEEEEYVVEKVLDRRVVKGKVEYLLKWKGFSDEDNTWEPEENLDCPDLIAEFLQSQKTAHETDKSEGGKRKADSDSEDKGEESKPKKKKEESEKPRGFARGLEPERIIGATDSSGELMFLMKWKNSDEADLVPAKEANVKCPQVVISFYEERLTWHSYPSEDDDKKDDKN
#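 HP1-beta protein (50 nM final) preincubated 30 min at room temperature with biotinylated H3(1-18)K9me3 peptide (50 nM) in PBS pH 7.4, 0.01% Tween-20, then compound added for 30 min. AlphaScreen streptavidin donor/nickel chelate acceptor beads (10 ug/mL final), 30 min dark, luminescence read.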
# JMJD2A Tudor inh – qHTS Assay for Inhibitors of JMJD2A-Tudor Domain. Lysine-specific demethylase 4A (Homo sapiens), O75164. 4.4% of 390,000 active. AlphaScreen JMJD2A-Tudor / H3K4me3 peptide binding. Potency, µM (series often up to 114 µM), for the others: at the top dose activity change, negative = inhibition, usual class: inhibitors; also: % is scaled to controls: 0 for no effect and ±100 for the full control effect; nearly all actives have a fitted effect of over 50% in size
# G9a inh – qHTS Assay for Inhibitors of Histone Lysine Methyltransferase G9a | AID 504332, 2011 | 8.8% of 350,000 active | Potency, µM (top dose mostly 102 µM), for the others: at the highest dose activity, negative = inhibition, hits mostly inhibitors | G9a H3K9 monomethylation, AlphaScreen, 2 h | Histone-lysine N-methyltransferase EHMT2 (Homo sapiens), Q96KQ7; also: % is scaled to controls: 0 for no effect and ±100 for the full control effect; nearly all actives have a fitted effect of over 75% in size
# Target sequence (Q96KQ7 913-1193 limits assumed): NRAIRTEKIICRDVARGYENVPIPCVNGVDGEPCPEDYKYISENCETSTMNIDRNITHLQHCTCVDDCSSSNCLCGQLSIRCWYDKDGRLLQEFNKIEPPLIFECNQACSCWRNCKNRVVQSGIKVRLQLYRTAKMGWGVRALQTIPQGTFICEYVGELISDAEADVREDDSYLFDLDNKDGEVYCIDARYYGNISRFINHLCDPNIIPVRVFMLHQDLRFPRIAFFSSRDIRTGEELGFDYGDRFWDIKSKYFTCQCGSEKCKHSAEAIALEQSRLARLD
#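 AlphaScreen read-out: biotin-H3K9 peptide (500 nM) methylation by 20 nM enzyme with 20 uM SAM, 2 h at room temperature after 15 min compound preincubation; anti-monomethyl H3K9 antibody plus donor/acceptor beads, 10 min dark.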
# BAZ2B inh – qHTS Assay for Inhibitors of BAZ2B | Potency, µM (top dose mostly 114 µM), for the others: top-dose activity change, negative = inhibition, actives largely listed as inhibitors | AlphaScreen BAZ2B-H3K14Ac peptide displacement | 4.4% of 360,000 active | Bromodomain adjacent to zinc finger domain protein 2B (Homo sapiens), Q9UIF8 | AID 504333, 2011; also: % is scaled to controls: 0 for no effect and ±100 for the full control effect; nearly all actives have a fitted effect of over 60% in size
#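 Complex of BAZ2B and biotin-H3K14Ac (50 nM apiece) forms over 30 min at RT, then faces library compounds up to 110 uM for another 30 min; AlphaScreen beads added, 20 min dark incubation, luminescence read.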
# * = called active by the depositor; ? = inconclusive; / = no result given; [ ] = remark or other dose. Rows were chosen to be rich in hits. Some 10% of all compounds tested hit in one or more screens of this group. Calls follow the shape of the dose curve; as a rule, active = well fitted curve in the direction sought with a large enough effect; inconclusive = small, poorly fitted or top-dose-only effect, or another doubt; inactive = no such curve, though single readings can be large; an effect the other way counts as inactive or inconclusive. Potency is read from the fitted curve at half-maximal effect.
SMILES,GLS inhibitor,HP1b chromo inh,JMJD2A Tudor inh,G9a inh,BAZ2B inh
O=C(Nc1ccc(Cl)cc1)Nc1ccccn1,-12%,35%,7%,1%,-5%
Cc1ccc(NC(=O)c2ccc(CNS(=O)(=O)c3ccc4c(c3)C(C)(C)C(=O)N4C)cc2)cc1F,7%,38%,17%,2%[59 µM],-2%
CCCN(C(=O)c1cnccn1)c1c(N)n(Cc2ccccc2)c(=O)[nH]c1=O,3%,29%,3%,18%[2.33 µM],8%
Cc1ccc(C)c(NC(=O)c2cc(S(=O)(=O)N3CCCCCC3)ccc2F)c1,1%,20%,-14%,8%[59 µM],0%
COc1ccc(C(F)(F)F)cc1NC(=O)C(OC(=O)CNC(=O)c1ccccc1)c1ccccc1 (stereo not given),/,/,-25%,/,/
CSCCC(=O)Nc1nc(-c2ccccn2)cs1,1%,9%,89µM*,8.9µM*,20µM*
CNC(C)C(=O)NC(C(=O)NC(C)C(=O)Nc1cccc2ccccc12)C(C)C (stereo not given),-8%,/,/,/,/
CCc1ccc(C(=O)NC(=S)Nc2ccc(N3CCOCC3)cc2)cc1,8%,?,?,6.3µM*,20µM*
COc1ccc(C(=O)NC(c2ccc(Cl)cc2)c2cc(Cl)c3cccnc3c2O)cc1 (stereo not given),13%,33%,5%,20%[59 µM],5%
O=c1c2ccccc2sn1-c1cc(S(=O)(=O)N2CCOCC2)ccc1N1CCCC1,?,-41%,22µM*,?,14µM*
CC1Cc2ccccc2N1CC(=O)Nc1cccc(S(N)(=O)=O)c1 (stereo not given),-9%,-1%,-22%,0%,-12%
CCOC(=O)N1CCN(C(=O)CCCCCn2c(=S)[nH]c3ccsc3c2=O)CC1,-22%,34%,79µM*,18µM*,-13%
COc1ccc(C(CC(=O)O)NC(=O)COc2cc(C)ccc2C)cc1OC (stereo not given),1%,4%,-13%,32µM*,/
Cc1oc2c(c(=O)c1C)C(=O)CC(c1ccccc1)C2 (stereo not given),4%,24%,-9%,-29%[59 µM],3%
CC(C)c1ccc(/C=N/N2CCN(c3ccccn3)CC2)cc1,11%,6%,-28%,?,-23%
O=C(Nc1ccccn1)c1sc2cc([N+](=O)[O-])ccc2c1Cl,-10%,-33%,56µM*,1.6µM*,?
Cc1cc(C(=O)NCc2ccco2)c2ccccc2n1,-1%,29%,-5%,?,-14%
Cc1ccc(NC(=O)CSc2nc3c(oc4ccccc43)c(=O)n2Cc2ccco2)cc1F,-4%,0%,-16%,2%[59 µM],0%
CCNc1nc(NC(C)C)nc(N(C#N)CCOc2ccccc2)n1,-1%,56%,-9%,13µM*,13%
COc1ccc(CC(=O)Nc2c(C(=O)Nc3ccccc3F)oc3ccccc23)cc1,5%,39%,5%,4%[59 µM],-29%
Cc1cccc(N2C(=O)CC(Sc3nnc(C)s3)C2=O)c1 (stereo not given),-4%,-2%,-13%,10µM*,-4%
CC(=O)NCc1ccc2[nH]c(C)cc2c1,11%,18%,-8%,?,-7%
Cc1nn(-c2ccccc2)c2c1C(c1ccccc1)C(C#N)=C(N)O2 (stereo not given),-8%,-8%,-15%[11.4 µM],?,?
Cn1c(N)c(-c2ccccc2)c2ccc([N+](=O)[O-])cc2c1=O,-11%,?,?,35µM*,?
O=C(NCCN1CCOCC1)c1cc(S(=O)(=O)Nc2ccccc2F)c(Cl)cc1Cl,0%,32%,-7%[11.4 µM],50µM*,-34%
SMILES,GLS inhibitor,HP1b chromo inh,JMJD2A Tudor inh,G9a inh,BAZ2B inh
COc1cc(/C=N/NC(N)=O)ccc1OC(=O)c1ccc(C)cc1,/,/,/,-6%[59 µM],1%
O=C(CSc1nnnn1-c1ccccc1)N1CCCc2ccccc21,8%,31%,3%,10%,-1%
CN(C)c1ccc(NC(=O)c2ccc(Cn3cc([N+](=O)[O-])cn3)cc2)cc1,14%,45µM*,50µM*,14µM*,25µM*
CC(C)NCc1cccc([N+](=O)[O-])c1,-7%,?,20µM*,2.5µM*,56µM*
CN(CCCNC(=O)c1cccc(N2CCCC2=O)c1)c1ccccc1,-11%,14%,-27%,8.9µM*,-25%
COc1ccc(-c2cc(-c3ccccc3)c(C#N)c(SCC(O)CS(=O)(=O)Cc3ccc(Cl)cc3)n2)cc1 (stereo not given),-7%,108%,-13%,42%[59 µM],47%
CCOC(=O)c1c(-n2c(C)cc(C=O)c2C)sc2c1CCCC2,-2%,-30%,56µM*,?,?
COc1cccc(OC)c1C(=O)N1CCN(Cc2ccc3c(c2)OCO3)CC1,2%,45µM*,5µM*,14µM*,50µM*
CCCCn1c(N)c(N(CCOC)C(=O)c2cc3c(s2)CCC(C)C3)c(=O)[nH]c1=O (stereo not given),5%,28%,-6%,35µM*,9%
COc1ccccc1NS(=O)(=O)c1cc(NC(C)=O)ccc1N1CCCCC1,5%,?,79µM*,8.9µM*,/
Cc1ccc(C(=O)N2CCc3cc(CNS(=O)(=O)c4cccs4)ccc32)cc1,6%,30%[57 µM],-2%,10%[59 µM],-1%
CCOc1cc(CNc2ccc(O)cc2)cc(Br)c1OCc1ccccc1F,9%,18µM*,50µM*,11µM*,-32%
O=C(COc1ccccc1[N+](=O)[O-])N/N=C/C=C/c1ccco1,0%,19%,-13%[57.1 µM],40µM*,-38%
COc1cc(CN2CCNC(=O)C2CC(=O)NC2CCCC2)cc(OC)c1 (stereo not given),10%,25%,-14%,/,-5%
C=CCc1ccc(OCCCOc2ccc(C)cc2OC)c(OC)c1,1%,41%,-6%[11.4 µM],-1%,59%
O=C(CCC1COc2ccccc2O1)Nc1ccccn1 (stereo not given),1%,36%,0%,8%[12.7 µM],8%
COc1ccc(-c2cc(-c3ccccc3)nc(SCC(=O)Nc3ccccc3C)c2C#N)cc1,0%,-12%,-11%,13µM*,-14%
COc1ccc(OC)c(C(=O)CSc2nnc(C3CC3)n2C2CC2)c1,5%,/,/,/,/
